# Compound activity as filed in PubChem.
# Hits are enriched below; roughly 3.3% of the tested compounds scored in any of these assays.
# ERa coact inh: blocks coactivator binding to human estrogen receptor alpha; 86,000 tested, 1.7% active; inhibition, % at 25.6 µM; P03372; TR-FRET ER-alpha LBD / SRC-1 peptide, estradiol-bound; AID 629; in the data active = inhibition above about 50%
# Smad3 FoxH1 inh: Smad3 (human) transcription factor binding inhibition; 88,000 tested, 0.29% active; TR-FRET Smad3/Dy647-FoxH1 peptide binding, europium anti-His; inhibition, % at 25 µM; AID 630;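 active = compounds that reduce the energy-transfer binding signal between the protein and its labelled peptide by more than half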
# ERa coact pot: enhances coactivator binding to human estrogen receptor alpha. P03372. TR-FRET ERalpha-LBD/SRC-Cy5 coactivator binding, 2 h; 100 = basal binding, no effect. coactivator binding (% of control), % at 25.6 µM. 86,000 tested, 1.3% active. AID 639; in the data active = activity above about 200%;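 also: binding measured in presence of low estradiol as agonist stimulus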
# FAK inh: blocks human focal adhesion kinase activity | biochemical FAK kinase activity assay | AID 727 | 97,000 tested, 0.84% active | inhibition, %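 (tested at 7 µM)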; in the data active = inhibition above about 19%
# ERb coact inh: ER-beta (human) coactivator binding inhibition. Q92731. TR-FRET ER-beta LBD / SRC1-Cy5 peptide binding; receptor agonist-loaded with 1 µM estradiol. inhibition, % at 25.6 µM. 86,000 tested, 1.3% active;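 active = compounds whose percent inhibition of the receptor-coactivator binding signal exceeds about 50% in the single-dose screen, limit read from the data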
# Numbers stand for hits; i = inactive; nt = not tested or not shown; [ ] = remark or other dose.
SMILES,ERa coact inh,Smad3 FoxH1 inh,ERa coact pot,FAK inh,ERb coact inh
COc1ccc(C)cc1NC(=O)c1cc2c(C)nc3ccccc3c2o1,66.2[fluorescence artefact?],i,204.0[fluorescence artefact?],nt,57.7[fluorescence artefact?]
Cc1nn(C)c(C)c1NC(=O)CSc1nc(-c2ccccc2Cl)nc2c1cnn2-c1ccccc1,73.5[fluorescence artefact?],i,i,i,i
CC(Oc1ccc(Cl)cc1Cl)c1nc(-c2ccc(NC(=O)c3cccnc3)cc2)no1 (stereo not given),i,i,i,i,i
Cc1cc(NC(=O)c2cc(-c3ccccc3)on2)n(-c2ccccc2)n1,i,i,529[fluorescence artefact?],i,i
CCCCN1C2CCCC1CC(NC(=O)N(C(C)C)C(C)C)C2 (stereo not given),i,i,i,i,i
Cc1nn(C(=O)c2cccs2)c(C)c1CN1C(=O)c2ccccc2C1=O,i,i,i,i,i
COC(=O)c1sc(NC(=O)c2cnccn2)c(C(=O)OC)c1C,52,i,i,i,i
COc1ccc2c(c1)c(=O)oc1cc(OCC(=O)NC3CCCCC3)ccc12,71,i,i,i,72
N#CCCN1CCn2c1nc1ccccc12,i,i,200,i,i
O=C(O)c1ccc(C(=O)c2ccccc2)c(C(=O)O)c1,nt,i,nt,nt,nt
CC1=NN(c2cccc(C(=O)O)c2)C(=O)/C1=C\C=C\c1ccco1,83[fluorescence artefact?],i,i,i,89[fluorescence artefact?]
Cc1ccc(NC(=O)c2ccc(OC(=O)c3ccco3)cc2)cc1,i,i,372[fluorescence artefact?],i,i
COc1ccc2c(c1)c1c(C)c3cnccc3c(C)c1n2CCCN,nt,87,nt,nt,nt
CCCOC(=O)c1sc2nc3c(cc2c1N)C(=O)CCC3,i,i,i,i,i
C=CCSc1nc2ccccc2c(=O)n1Cc1ccco1,nt,i,nt,nt,nt
CSc1nc(SCC(=O)NCc2ccco2)c2c3c(sc2n1)COC(C)(C)C3,i,i,i,nt,i
COc1ccc(CN(C(=O)CSc2nnc(-c3c[nH]c4ccccc34)o2)c2ccc(F)cc2)cc1OC,i,i,i,i,i
COC(=O)CSc1nnc(CNS(=O)(=O)c2ccc(Cl)cc2)n1C,i,i,i,i,i
Cc1ccc(S(=O)(=O)NC(=O)Nc2ncn[nH]2)cc1,nt,i,nt,nt,nt
Cc1cc(NC(=O)CSc2nc(C(C)C)nc3sc4c(c23)CCCC4)no1,i,i,206[fluorescence artefact?],i,i
COCCN(CCOC)S(=O)(=O)c1ccc(C(=O)Nc2nc(-c3ccncc3)cs2)cc1,i,i,211,i,i
CN(C)c1ncc(C2=C(Cl)C(=O)C(N3CCCC3)=C(Cl)C2=O)s1,97.3[fluorescence artefact?],i,i,39.4,94.5[fluorescence artefact?]
COc1ccc(OC)c(NC(=O)CCN2CCN(Cc3ccccc3)CC2)c1,i,i,i,i,i
COCCCNC(=O)C1CCCN(S(=O)(=O)c2ccc(C)cc2)C1 (stereo not given),i,i,i,i,i
COc1cccc(-c2nc(-c3ccccc3)no2)c1,i,i,i,i,i
SMILES,ERa coact inh,Smad3 FoxH1 inh,ERa coact pot,FAK inh,ERb coact inh
Cc1cc(C)cc(NC(=O)C2CCCN(c3nc(C)cc(C)n3)C2)c1 (stereo not given),i,i,i,nt,75[fluorescence artefact?]
O=C(c1cn(-c2ccccc2)nc1-c1ccncc1)n1nnc2ccccc21,i,i,216,i,i
Cc1cc(N2CCN(C(=O)c3ccco3)CC2)n2nc(-c3cccc(Cl)c3)cc2n1,i,i,i,nt,57[fluorescence artefact?]
Cc1ccccc1[C@@H]1C(C#N)=C(N)S[C@H]1C(=O)c1ccccc1,nt,nt,nt,i,nt
Cn1ccnc1SCC(=O)Nc1ccc2nc(SCC(=O)NC3CC3)sc2c1,53.1,i,i,i,i
COc1ccc(NC(=O)c2sc3cc(C(F)(F)F)cnc3c2-c2cccs2)cc1,i,i,233[fluorescence artefact?],i,i
CN(C)C[C@H]1CCC2=C(C1=O)C(c1ccc(Cl)c(Cl)c1)C1=C(CC[C@H](CN(C)C)C1=O)O2,nt,i,nt,nt,nt
COC(=O)c1sc(NC(C)=O)c(C(=O)OC)c1C,i,i,i,i,i
CCOc1cc(OCC)cc(C(=O)O)c1,99[fluorescence artefact?],i,i,i,i
Cc1cc(C)cc(NC(=O)C2CCCN(c3nccc(C)n3)C2)c1 (stereo not given),i,i,i,i,i
O=C(O)CCC(=O)C(=O)O,nt,i,nt,nt,nt
O=C(c1cccnc1)N1CCCc2ccccc21,i,i,i,i,i
N[C@H](C(=O)O)[C@H](N)C(=O)O,nt,i,nt,nt,nt
C[N+](C)(N)CCC[N+](C)(C)N,nt,i,nt,nt,nt
CCOC(=O)c1c(C)[nH]c(C)c1C(=O)COc1ccc(NC(=O)c2ccco2)cc1,i,i,i,i,54[fluorescence artefact?]
Cc1cc(Cl)ccc1OCC(=O)OC(C)C(=O)N(C)C (stereo not given),51,i,i,i,57
CCOC(=O)C1=C(c2ccccc2)O/C(=C(\C(=O)OC)C(F)(F)F)S1,i,i,270[fluorescence artefact?],i,i
Cc1c(C(=O)N2CCN(Cc3ccccc3)CC2)sc2ncnc(N3CCOCC3)c12,i,i,i,nt,i
